# HP1b chromo inh: inhibitors of HP1-beta chromodomain binding to methylated histone tails | P83916 | AlphaScreen HP1-beta / biotin-H3K9me3 peptide binding | Potency, µM (highest dose often 114 µM), without a hit: at the top dose activity change, negative = inhibition, hits mostly inhibitors | 390,000 compounds, 0.56% hits | AID 540317; also: nearly all actives have a fitted effect of over 70% in size
#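 AlphaScreen: HP1-beta (50 nM) preformed 30 min with biotin-H3(1-18)K9me3 peptide (50 nM) in PBS pH 7.4, 0.01% Tween-20. Compound added for 30 min at RT, then streptavidin donor/nickel chelate acceptor beads (10 ug/mL) for 30 min.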
# PLK1 PBD inh: PLK1 (human) polo-box domain binding inhibition | P53350 | Plk1 PBD binding of FITC phosphopeptide, fluorescence polarization | Potency, µM, for inactives: max response, negative = inhibition, actives largely listed as inhibitors | 360,000 compounds, 2.8% hits | AID 720504; also: series mostly up to about 57 µM; % is scaled to controls: 0 for no effect and ±100 for the full control effect; nearly all actives have a fitted effect of over 65% in size
# Sfp inh: blocks B. subtilis Sfp PPTase activity; Q9F4F7; Biochemical Sfp PPTase activity, qHTS; Potency, µM, for inactives: largest response in the series, negative = inhibition, most hits filed as inhibitors; 310,000 compounds, 3.5% hits; AID 1490;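 also: the enzyme is Sfp with the accession as filed and its product quenches rhodamine fluorescence; 0% = enzyme reaction without inhibitor and -100% = no enzyme wells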
#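 Fluorescence-quenching assay: 15 nM Sfp-PPTase preincubated 15 min at room temperature with compound, then 5 uM rhodamine-CoA and 12.5 uM BHQ-2-labelled YbbR peptide added. Fluorescence (ex 525/em 598 nm) read at start and after 30 min; difference gives rate.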
# JMJD2A Tudor inh: JMJD2A Tudor domain (human) inhibition; AlphaScreen JMJD2A-Tudor / H3K4me3 peptide binding; Potency, µM (highest dose often 114 µM), for inactives: top-dose activity change, negative = inhibition, hits mostly inhibitors; 390,000 compounds, 4.4% hits; also: % is scaled to controls: 0 for no effect and ±100 for the full control effect; nearly all actives have a fitted effect of over 50% in size
# Target sequence (O75164 whole entry, looked up, the tested form may be a part): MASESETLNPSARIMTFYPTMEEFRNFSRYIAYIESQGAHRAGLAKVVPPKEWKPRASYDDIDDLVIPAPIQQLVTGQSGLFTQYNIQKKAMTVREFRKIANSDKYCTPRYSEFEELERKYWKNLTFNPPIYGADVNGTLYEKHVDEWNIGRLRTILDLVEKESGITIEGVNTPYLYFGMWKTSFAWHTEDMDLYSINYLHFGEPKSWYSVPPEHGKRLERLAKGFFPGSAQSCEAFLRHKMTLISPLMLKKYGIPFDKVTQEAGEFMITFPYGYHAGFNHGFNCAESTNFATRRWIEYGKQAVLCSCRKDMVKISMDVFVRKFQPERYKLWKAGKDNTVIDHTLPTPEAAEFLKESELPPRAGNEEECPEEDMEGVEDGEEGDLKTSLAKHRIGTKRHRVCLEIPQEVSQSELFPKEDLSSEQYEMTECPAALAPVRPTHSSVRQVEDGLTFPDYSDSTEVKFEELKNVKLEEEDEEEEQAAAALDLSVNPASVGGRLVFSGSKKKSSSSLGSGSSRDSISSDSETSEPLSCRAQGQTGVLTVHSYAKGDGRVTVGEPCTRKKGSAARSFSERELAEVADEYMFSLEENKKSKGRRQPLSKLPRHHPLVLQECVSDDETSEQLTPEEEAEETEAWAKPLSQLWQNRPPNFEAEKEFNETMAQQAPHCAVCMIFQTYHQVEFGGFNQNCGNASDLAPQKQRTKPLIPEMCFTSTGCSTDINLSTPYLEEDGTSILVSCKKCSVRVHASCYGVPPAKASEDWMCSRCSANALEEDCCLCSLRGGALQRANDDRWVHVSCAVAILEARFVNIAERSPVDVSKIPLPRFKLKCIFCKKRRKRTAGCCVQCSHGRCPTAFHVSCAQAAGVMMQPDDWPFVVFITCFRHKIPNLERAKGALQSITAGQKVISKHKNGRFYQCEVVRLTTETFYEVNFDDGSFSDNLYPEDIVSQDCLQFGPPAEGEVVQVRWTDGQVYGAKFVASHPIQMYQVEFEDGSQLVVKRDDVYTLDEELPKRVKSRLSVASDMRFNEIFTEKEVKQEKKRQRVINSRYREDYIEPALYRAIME
# BAZ2B block: blocks human BAZ2B; AID 504333; 360,000 compounds, 4.4% hits; Potency, µM (top dose mostly 114 µM), without a hit: at the highest dose activity change, negative = inhibition, most hits filed as inhibitors; AlphaScreen BAZ2B-H3K14Ac peptide displacement; also: % is scaled to controls: 0 for no effect and ±100 for the full control effect; nearly all actives have a fitted effect of over 60% in size
#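 Complex of BAZ2B and biotin-H3K14Ac (50 nM apiece) forms over 30 min at RT, then faces library compounds up to 110 uM for another 30 min; AlphaScreen beads added, 20 min dark incubation, luminescence read.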
# G9a inh: blocks human histone lysine methyltransferase G9a. Q96KQ7. G9a H3K9 monomethylation, AlphaScreen, 2 h. Potency, µM (series often up to 102 µM), for the others: at the top dose activity, negative = inhibition, usual class: inhibitors. 350,000 compounds, 8.8% hits. AID 504332; also: % is scaled to controls: 0 for no effect and ±100 for the full control effect; nearly all actives have a fitted effect of over 75% in size
#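 Signal arises when biotinylated H3K9 peptide, once monomethylated, bridges streptavidin donor and antibody-captured acceptor beads. Enzyme at 20 nM was preincubated 15 min with test compounds; peptide 500 nM and SAM 20 uM then reacted for 2 h.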
# * hit, by the source's call; ? = inconclusive; . = no result given; ! = repeats disagree; [ ] = another dose, or the depositor's remark. Shown are actives, neighbours in structure and some others; about 12% of the full set was active somewhere. Calls follow the shape of the dose curve; as a rule, active = well fitted curve in the direction sought with a large enough effect; inconclusive = small, poorly fitted or top-dose-only effect, or another doubt; inactive = no such curve, though single readings can be large; an effect the other way counts as inactive or inconclusive. Potency is read from the fitted curve at half-maximal effect.
SMILES,HP1b chromo inh,PLK1 PBD inh,Sfp inh,JMJD2A Tudor inh,BAZ2B block,G9a inh
COc1ccc(COc2cc(-c3cccc(OC)c3)nc3ccc(NC(C)=O)cc23)cc1,16%,-14%,?,?,-9%,1%[59 µM]
CCCCN(C(=O)c1cc2c(s1)CCC2)c1c(N)n(CC(C)C)c(=O)[nH]c1=O,-6%,-5%,.,-35%,?,2%[12.7 µM]
O=C(O)c1ccccc1NS(=O)(=O)c1ccc(NN=Cc2ccc(F)cc2)c([N+](=O)[O-])c1,?,24µM*,.,45µM*,.,.
CC1CCc2c(sc3ncnc(SCC(=O)Nc4ccc(C(=O)O)cc4)c23)C1 (centres undefined),15%,60µM*,-7%,-2%,-22%,9%
O=C(CCl)N1CCCC1c1ccc2c(c1)OCCO2 (centres undefined),-18%[57 µM],27µM*,10%,?,-37%,-31%
CC(=NNC(=S)Nc1ccccc1Cl)c1ccccn1,-32%,-5%,.,56µM*,.,.
COc1ccc(N2CCN(CC(=O)Nc3ccccc3C(=O)NCc3ccccc3)CC2)cc1,?,-3%,.,56µM*,45µM*,?
CC(C)Oc1ccc(CNC(=O)Cc2ccc(NC(=O)N3CCSc4ncccc43)cc2)cc1,39%,.,.,-5%,-12%,0%[59 µM]
N=c1c2c(-c3ccccc3)c(-c3ccccc3)n(Cc3ccco3)c2ncn1Cc1ccco1,?,3%,35µM*,50µM*,25µM*,?
CCCn1c(N/N=C\C=C\c2ccccc2)nc2c1c(=O)[nH]c(=O)n2C,-4%,0%,-24%,-29%,.,-44%
CCOc1ccc(NC(=O)c2cc(SC)ccc2Cl)cc1,22%,-17%,11%,-4%,8%,11%[59 µM]
O=C(CSc1nnc(CNC(=O)c2ccco2)o1)Nc1ccccc1,62%,-11%,8%,1%,.,-49%
C=CCNC(=O)/C(C#N)=C\c1cc(Cl)c(O)c(OCC)c1,9%,5%,1%,-11%,-15%,11µM*
CCN(CC)c1ccc(/C=N/NC(=O)OC)c(O)c1,9%,2%,-21%,-28%,-39%,?
COc1ccc(CNC(=O)c2ccc3c(=O)n(CCCN4CCCC4=O)c(=S)[nH]c3c2)cc1,9%,-12%,11%,-20%,-17%,15%[59 µM]
CN(C)C(CNC(=O)c1c(F)cccc1Cl)c1ccco1 (centres undefined),19%,1%,15%,0%,-1%,-37%
N#Cc1ccc(Oc2nc(C#N)cc(-c3ccccc3)n2)cc1,18%,-4%,40µM*,-24%,3%,-6%
O=C(Nc1ccccc1N1CCCC1)C1CCN(S(=O)(=O)c2cccc(C(F)(F)F)c2)CC1,43%,-2%,.,?,?,14µM*
CN(C(=O)c1ccc(C#N)cc1)c1nnc(-c2ccccn2)s1,102%,-6%,1%,0%,8%,-15%[59 µM]
Cc1ccc(C)c(NC(=O)C(Cc2ccccc2)n2cccc2)c1 (centres undefined),34%,.,.,-6%,-14%,10%[59 µM]
O=C(c1ccccc1)C1C(=O)c2ccccc2C1=O,32%,-17%,21%,-24%,-35%,-13%[2.33 µM]
O=C(Nc1ccc(N2CCCCCC2)cc1)c1cccc(S(=O)(=O)N2CCOCC2)c1,-45%,4%,.,25µM*,32µM*,1.8µM*
CC(C1SC(=S)NC1=O)C1SC(=S)NC1=O (centres undefined),.,2.1µM*,.,.,.,.
COc1ccc(NC(=O)CSc2nc3ccc(Nc4nc(N5CCOCC5)nc(N5CCOCC5)n4)cc3s2)cc1,58%,4%,-28%,-12%,-7%,?
Cc1cc(C)n(-c2ccc(C(F)(F)F)cc2[N+](=O)[O-])n1,15%,0%,2%,1%,-20%,-6%[59 µM]
SMILES,HP1b chromo inh,PLK1 PBD inh,Sfp inh,JMJD2A Tudor inh,BAZ2B block,G9a inh
O=c1[nH]c(NC2CCCCC2)nnc1Cc1ccccc1,24%,-12%,11%,50µM*,-9%,?
CCOCCCn1cc(C(=O)c2cc(Br)ccc2O)cc(C#N)c1=O,27%,-6%,1%,-8%,56µM*,-28%[59 µM]
C[C@H](NC(=O)c1ccco1)C(=O)Nc1nc(-c2ccccn2)cs1,30%,-12%,.,45µM*,.,.
C=CC#CC1(O)CC(C)[N+](C)(C)CC1C (centres undefined),?,21µM*,40µM*,22µM*,-8%,28µM*
CCN(CC)S(=O)(=O)c1cccc(C(=O)NCCc2ccccc2)c1,29%,-7%,.,-7%,.,.
Cc1ccc2nc(-c3ccc(C)o3)c(Nc3ccc4c(c3)OCCO4)n2c1,7%,.,.,?,?,4.5µM*
COc1ccccc1C(=O)Nc1cccc(NC(C)=O)c1,0%,3%,10%,-19%,11%,3%[59 µM]
O=C(NCCc1csc(-c2ccccc2)n1)c1ccco1,-4%,11µM*,1%,-7%[11.4 µM],2%,2%
C#C[C@@]1(O)CC[C@@H]2[C@@H]3CCC4=CC(=O)CC[C@@H]4[C@H]3CC[C@]21C,.,.,8%,.,.,15%[21.5 µM]
C[C@H](NC(=O)c1ccc(Cl)cc1)C(=O)OCn1nnc2ccccc2c1=O,27%,-9%,.,?,.,.
Cc1cccc(C)c1NC(=O)CN(C)C(=O)CC1Sc2ccccc2NC1=O (centres undefined),23%,-5%,.,-9%,9%,10%
O=C(CCCn1c(=S)[nH]c2ccsc2c1=O)Nc1ccc(F)cc1,.,-20%,.,.,.,.
CCn1c(C)cc(/C=C2\NC(=O)N(CC(=O)Nc3cccc(C)c3)C2=O)c1C,11%,-11%,-6%,-19%,?,?
O=[N+]([O-])c1ccc(SCCc2ccncc2)cc1,?,19µM*,50µM*,50µM*!,50µM*,11µM*
Cc1ccc(S(=O)(=O)N2[C@@H](c3ccc(Cl)c(Cl)c3)C(C(=O)O)=C[C@H]2CC2CCCC2)cc1,12%,21µM*,.,89µM*,.,.
CC(C)CCN(C(=O)c1ccc(Br)cc1)c1c(N)n(Cc2ccccc2)c(=O)[nH]c1=O,25%,0%,.,-16%,-3%,11%[12.7 µM]
Cc1cc(C)n2c(Nc3ccc4c(c3)OCCO4)c(-c3cc4ccccc4o3)nc2n1,.,-4%,.,.,.,.

# Assay outcomes: PubChem BioAssay, National Center for Advancing Translational Sciences (NCATS)
